Test [1] has as its target Serine/threonine-protein kinase PLK3 (Homo sapiens) (UniProt Q9H4B4). The following applies: at 1 µM.
For test [2] the target is unchanged. The following applies: at 10 µM.
The target in test [3] is T1, cAMP-dependent protein kinase catalytic subunit PRKX (Homo sapiens) (UniProt P51817).
T1 sequence (whole entry): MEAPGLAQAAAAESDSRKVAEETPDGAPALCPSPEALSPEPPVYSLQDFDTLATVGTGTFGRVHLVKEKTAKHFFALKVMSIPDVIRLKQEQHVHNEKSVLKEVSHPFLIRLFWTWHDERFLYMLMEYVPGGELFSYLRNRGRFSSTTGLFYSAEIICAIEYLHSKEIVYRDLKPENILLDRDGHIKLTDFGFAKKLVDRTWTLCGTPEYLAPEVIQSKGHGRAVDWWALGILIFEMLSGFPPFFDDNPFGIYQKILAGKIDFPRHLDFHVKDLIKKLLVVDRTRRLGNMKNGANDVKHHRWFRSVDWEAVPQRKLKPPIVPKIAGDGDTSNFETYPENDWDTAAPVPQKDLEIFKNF
The note with it: at 1 µM.

In test [4] the target is T1, cAMP-dependent protein kinase catalytic subunit PRKX (Homo sapiens). The following applies: at 10 µM.
For test [5], the target named is Protein-tyrosine kinase 2-beta (Homo sapiens) (UniProt Q14289). The note with it: at 1 µM.
Test [6] shares this target. The note with it: at 10 µM.
The target of test [7] is Receptor-interacting serine/threonine-protein kinase 2 (Homo sapiens) (UniProt O43353). The following applies: at 1 µM.
Test [8] has the same target. The following applies: at 10 µM.
In test [9] the target is Rho-associated protein kinase 1 (Homo sapiens) (UniProt Q13464). The note with it: at 1 µM.
Test [10] shares this target. The note with it: at 10 µM.
In test [11] the target is Rho-associated protein kinase 2 (Homo sapiens) (UniProt O75116). The note with it: at 1 µM.
For test [12] the target is unchanged. The note with it: at 10 µM.
For test [13], the target named is Proto-oncogene tyrosine-protein kinase receptor Ret (Homo sapiens) (UniProt P07949). The following applies: at 1 µM.
Test [14] shares this target. The following applies: at 10 µM.
In test [15] the target is Macrophage-stimulating protein receptor (Homo sapiens) (UniProt Q04912). The following applies: at 1 µM.
Test [16] shares this target. The following applies: at 10 µM.
Test [17] concerns the target Proto-oncogene tyrosine-protein kinase ROS (Homo sapiens) (UniProt P08922). The following applies: at 1 µM.
For test [18] the target is unchanged. The note with it: at 10 µM.
Test [19] concerns the target T2, Tyrosine-protein kinase receptor TYRO3 (Homo sapiens) (UniProt Q06418).
T2 sequence (whole entry): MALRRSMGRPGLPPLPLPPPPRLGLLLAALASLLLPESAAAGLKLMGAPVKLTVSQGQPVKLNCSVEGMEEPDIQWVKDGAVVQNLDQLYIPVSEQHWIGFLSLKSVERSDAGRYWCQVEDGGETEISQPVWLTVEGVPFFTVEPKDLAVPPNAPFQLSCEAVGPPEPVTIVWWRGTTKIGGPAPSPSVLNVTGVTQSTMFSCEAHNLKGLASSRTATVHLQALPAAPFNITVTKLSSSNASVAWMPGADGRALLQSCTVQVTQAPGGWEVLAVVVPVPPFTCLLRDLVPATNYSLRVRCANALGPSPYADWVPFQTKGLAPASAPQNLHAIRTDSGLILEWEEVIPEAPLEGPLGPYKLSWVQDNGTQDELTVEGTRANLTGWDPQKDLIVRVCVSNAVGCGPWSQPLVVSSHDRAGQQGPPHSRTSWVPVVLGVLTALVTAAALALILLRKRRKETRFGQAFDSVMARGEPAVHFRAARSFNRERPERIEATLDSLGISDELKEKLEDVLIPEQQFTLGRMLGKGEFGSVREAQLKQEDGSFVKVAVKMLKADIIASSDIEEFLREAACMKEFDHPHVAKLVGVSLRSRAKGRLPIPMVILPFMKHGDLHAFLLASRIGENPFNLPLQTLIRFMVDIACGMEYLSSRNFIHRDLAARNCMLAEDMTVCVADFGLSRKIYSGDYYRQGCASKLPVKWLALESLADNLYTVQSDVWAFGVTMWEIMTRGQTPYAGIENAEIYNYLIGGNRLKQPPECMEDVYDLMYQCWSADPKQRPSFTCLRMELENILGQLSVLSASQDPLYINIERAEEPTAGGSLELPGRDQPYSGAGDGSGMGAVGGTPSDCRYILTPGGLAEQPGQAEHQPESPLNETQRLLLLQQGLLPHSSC
The note with it: at 1 µM.

For test [20], the target named is T2, Tyrosine-protein kinase receptor TYRO3 (Homo sapiens). The note with it: at 10 µM.

Sequence of Rho-associated protein kinase 2 (Homo sapiens) (O75116 whole entry, looked up): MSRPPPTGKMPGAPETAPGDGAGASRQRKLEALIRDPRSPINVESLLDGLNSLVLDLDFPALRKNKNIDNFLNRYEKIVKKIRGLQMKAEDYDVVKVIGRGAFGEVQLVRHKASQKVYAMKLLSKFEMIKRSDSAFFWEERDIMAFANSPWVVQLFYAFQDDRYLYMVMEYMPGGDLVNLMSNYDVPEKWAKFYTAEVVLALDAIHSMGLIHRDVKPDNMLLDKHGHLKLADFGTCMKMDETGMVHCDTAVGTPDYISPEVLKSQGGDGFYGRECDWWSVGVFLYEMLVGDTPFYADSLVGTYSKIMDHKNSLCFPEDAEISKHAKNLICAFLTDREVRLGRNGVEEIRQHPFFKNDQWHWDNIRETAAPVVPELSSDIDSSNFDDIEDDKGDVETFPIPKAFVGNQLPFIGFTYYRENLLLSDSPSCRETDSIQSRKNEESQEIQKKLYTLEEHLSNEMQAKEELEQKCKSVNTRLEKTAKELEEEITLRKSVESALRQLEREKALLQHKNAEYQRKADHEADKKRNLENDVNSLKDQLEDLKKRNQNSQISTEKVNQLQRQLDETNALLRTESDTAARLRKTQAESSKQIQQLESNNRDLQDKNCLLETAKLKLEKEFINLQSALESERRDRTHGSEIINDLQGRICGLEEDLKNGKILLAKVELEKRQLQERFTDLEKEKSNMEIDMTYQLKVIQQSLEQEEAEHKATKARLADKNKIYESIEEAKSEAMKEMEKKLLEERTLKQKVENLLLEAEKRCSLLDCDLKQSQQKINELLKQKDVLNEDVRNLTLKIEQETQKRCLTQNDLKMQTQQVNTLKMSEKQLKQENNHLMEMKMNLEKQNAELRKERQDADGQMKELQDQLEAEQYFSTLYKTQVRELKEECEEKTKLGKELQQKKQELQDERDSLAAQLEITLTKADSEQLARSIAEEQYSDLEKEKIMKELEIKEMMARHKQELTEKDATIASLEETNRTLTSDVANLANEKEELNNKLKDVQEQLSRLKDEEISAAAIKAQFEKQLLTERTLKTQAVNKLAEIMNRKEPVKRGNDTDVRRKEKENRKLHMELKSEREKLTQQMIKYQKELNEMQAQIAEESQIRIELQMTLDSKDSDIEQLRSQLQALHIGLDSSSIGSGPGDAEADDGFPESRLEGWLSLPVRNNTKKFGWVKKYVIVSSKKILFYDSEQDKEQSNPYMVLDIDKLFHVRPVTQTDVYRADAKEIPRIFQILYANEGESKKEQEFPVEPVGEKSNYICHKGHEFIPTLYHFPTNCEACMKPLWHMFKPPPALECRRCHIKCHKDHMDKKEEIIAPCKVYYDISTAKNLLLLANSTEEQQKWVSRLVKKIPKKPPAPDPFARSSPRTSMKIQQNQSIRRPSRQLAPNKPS
Sequence of Protein-tyrosine kinase 2-beta (Homo sapiens) (Q14289 whole entry, looked up): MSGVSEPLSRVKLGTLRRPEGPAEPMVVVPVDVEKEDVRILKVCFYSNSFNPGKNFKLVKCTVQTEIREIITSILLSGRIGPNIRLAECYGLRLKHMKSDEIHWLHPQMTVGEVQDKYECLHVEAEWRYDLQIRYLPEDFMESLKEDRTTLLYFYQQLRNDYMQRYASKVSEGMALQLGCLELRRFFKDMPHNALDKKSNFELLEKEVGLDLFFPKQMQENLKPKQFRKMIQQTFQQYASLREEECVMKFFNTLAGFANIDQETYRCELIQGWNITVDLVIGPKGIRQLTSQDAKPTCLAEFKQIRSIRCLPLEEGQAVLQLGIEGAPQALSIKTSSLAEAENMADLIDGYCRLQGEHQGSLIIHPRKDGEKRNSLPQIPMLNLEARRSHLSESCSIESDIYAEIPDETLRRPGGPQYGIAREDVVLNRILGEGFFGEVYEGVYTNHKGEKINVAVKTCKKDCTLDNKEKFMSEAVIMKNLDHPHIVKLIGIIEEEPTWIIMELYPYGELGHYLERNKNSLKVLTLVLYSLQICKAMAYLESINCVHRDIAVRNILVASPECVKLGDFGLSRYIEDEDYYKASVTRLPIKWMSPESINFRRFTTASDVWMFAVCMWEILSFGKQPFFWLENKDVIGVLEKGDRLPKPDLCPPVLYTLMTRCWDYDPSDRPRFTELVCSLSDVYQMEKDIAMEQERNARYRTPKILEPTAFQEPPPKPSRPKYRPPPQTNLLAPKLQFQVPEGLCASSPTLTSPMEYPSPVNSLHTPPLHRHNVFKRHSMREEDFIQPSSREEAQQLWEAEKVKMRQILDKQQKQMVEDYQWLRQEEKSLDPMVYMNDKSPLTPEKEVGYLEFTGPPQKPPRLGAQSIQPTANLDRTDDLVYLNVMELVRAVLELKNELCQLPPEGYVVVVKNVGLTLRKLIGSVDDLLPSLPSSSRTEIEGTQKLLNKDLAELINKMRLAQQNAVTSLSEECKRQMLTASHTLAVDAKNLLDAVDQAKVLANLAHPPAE
Sequence of Serine/threonine-protein kinase PLK3 (Homo sapiens) (Q9H4B4 whole entry, looked up): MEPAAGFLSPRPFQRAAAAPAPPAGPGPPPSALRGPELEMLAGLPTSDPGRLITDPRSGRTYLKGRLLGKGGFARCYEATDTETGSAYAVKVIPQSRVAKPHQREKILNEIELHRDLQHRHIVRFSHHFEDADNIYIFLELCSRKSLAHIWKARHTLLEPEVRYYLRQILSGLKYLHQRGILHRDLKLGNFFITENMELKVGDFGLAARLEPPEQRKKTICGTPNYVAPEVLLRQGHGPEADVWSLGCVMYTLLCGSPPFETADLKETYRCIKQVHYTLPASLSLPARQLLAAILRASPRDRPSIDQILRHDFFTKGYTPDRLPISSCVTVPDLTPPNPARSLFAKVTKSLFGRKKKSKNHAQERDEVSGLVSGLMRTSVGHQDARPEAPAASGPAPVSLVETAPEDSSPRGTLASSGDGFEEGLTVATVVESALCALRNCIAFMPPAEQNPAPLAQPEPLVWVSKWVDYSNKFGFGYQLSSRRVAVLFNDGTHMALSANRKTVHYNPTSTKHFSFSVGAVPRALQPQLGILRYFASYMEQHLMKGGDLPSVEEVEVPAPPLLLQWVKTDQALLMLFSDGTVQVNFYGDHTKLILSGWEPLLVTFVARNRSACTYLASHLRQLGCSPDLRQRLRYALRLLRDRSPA
Sequence of Receptor-interacting serine/threonine-protein kinase 2 (Homo sapiens) (O43353 whole entry): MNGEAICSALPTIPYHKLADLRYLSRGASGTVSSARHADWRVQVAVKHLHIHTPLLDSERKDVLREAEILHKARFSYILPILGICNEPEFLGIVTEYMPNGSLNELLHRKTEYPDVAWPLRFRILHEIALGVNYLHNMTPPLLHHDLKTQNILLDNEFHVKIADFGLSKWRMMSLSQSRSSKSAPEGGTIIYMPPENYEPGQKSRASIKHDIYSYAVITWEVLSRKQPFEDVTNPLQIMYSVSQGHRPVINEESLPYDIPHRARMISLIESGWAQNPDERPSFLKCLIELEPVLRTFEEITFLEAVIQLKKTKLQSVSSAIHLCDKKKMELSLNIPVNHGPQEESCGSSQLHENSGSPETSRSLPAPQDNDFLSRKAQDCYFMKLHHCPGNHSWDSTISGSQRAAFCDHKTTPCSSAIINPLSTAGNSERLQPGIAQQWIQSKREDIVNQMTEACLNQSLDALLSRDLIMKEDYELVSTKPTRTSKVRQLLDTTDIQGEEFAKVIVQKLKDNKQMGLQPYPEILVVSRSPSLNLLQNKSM
Sequence of Macrophage-stimulating protein receptor (Homo sapiens) (Q04912 25-304 limits assumed): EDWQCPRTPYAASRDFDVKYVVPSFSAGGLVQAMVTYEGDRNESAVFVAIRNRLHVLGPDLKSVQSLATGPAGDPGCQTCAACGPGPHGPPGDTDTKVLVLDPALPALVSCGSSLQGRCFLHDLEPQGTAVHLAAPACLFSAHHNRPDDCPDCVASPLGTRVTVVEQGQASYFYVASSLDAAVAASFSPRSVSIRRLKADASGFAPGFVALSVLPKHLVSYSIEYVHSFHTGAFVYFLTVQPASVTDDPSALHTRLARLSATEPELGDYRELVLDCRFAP
Sequence of Macrophage-stimulating protein receptor (Homo sapiens) (Q04912 310-1400 limits assumed): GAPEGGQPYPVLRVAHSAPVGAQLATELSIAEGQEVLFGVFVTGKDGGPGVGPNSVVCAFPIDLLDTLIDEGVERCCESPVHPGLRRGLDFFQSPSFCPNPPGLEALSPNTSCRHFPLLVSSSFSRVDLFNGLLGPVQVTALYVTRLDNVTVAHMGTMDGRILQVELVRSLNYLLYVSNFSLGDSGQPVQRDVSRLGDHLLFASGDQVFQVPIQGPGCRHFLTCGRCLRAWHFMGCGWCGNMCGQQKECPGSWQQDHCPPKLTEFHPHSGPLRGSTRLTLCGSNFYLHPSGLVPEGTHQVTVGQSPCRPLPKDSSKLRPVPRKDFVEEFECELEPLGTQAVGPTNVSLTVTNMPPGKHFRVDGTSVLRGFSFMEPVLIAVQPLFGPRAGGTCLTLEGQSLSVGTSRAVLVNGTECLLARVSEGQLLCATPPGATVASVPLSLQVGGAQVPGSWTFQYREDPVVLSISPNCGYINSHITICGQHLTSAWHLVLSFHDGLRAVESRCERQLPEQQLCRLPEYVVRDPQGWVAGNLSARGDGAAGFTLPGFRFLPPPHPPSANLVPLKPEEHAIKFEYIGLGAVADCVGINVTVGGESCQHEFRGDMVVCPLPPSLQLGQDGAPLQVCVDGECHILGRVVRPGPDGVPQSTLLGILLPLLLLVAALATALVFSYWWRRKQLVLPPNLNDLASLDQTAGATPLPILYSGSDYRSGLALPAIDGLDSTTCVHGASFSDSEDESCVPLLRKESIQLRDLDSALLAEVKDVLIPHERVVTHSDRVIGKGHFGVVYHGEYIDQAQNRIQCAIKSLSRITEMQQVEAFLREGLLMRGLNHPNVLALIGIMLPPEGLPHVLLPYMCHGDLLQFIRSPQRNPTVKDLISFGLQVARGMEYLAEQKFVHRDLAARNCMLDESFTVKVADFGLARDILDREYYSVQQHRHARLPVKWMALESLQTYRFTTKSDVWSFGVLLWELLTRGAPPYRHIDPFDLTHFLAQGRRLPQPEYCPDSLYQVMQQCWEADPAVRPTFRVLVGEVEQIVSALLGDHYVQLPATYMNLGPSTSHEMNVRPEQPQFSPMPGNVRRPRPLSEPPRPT

With `Ic1cccc(CSc2nnc(-c3ccncc3)o2)c1`, the residual activity in test [1] was 87% (inactive); in [2], 94%; in test [3], 57%; in [4] it was 71%; in test [5] it was 103%; in [6], 101%. The residual activity in [7] stood at 82%; in test [8] it was 78%; in test [9], 113%; in test [10], 98%; in [11] it was 68%; in [12], 58%. In addition, the residual activity in [13] amounted to 93%; in [14], 74%; in test [15], 81%; in [16] it was 78%; in test [17], 93%; in test [18], 75%. In addition, the residual activity in test [19] came out at 112%; in test [20], 94%.
In the case of `COc1ccc(C(=O)Nc2sc3c(c2C(N)=O)CCCC3)cc1OC`, the residual activity in [1] was 90% (inactive); in [2], 91%; in test [3] it was 80%; in [4], 95%; in test [5] it was 121%; in test [6] it was 89%. The residual activity in test [7] was determined as 79%; in [8], 71%; in test [9], 101%; in [10], 119%; in [11] it was 96%; in test [12], 80%. Moreover, the residual activity turned out to be 93% in test [13]; 113% in [14]; 99% in test [15]; 73% in [16]; 96% in test [17]; 97% in [18]. In addition, the residual activity in test [19] was found to be 86%; in test [20], 96%.
Consider `O=C1NC(=O)/C(=C\c2ccc3nccnc3c2)S1`, for which the residual activity is 95% (inactive) in [1]; 85% in test [2]; 67% in test [3]; 27% in test [4]; 124% in test [5]; 103% in test [6]. The residual activity in [7] worked out at 56%; in test [8], 21%; in [9], 109%; in test [10] it was 107%; in test [11], 95%; in test [12], 80%. In addition, the residual activity in test [13] was determined as 98%; in [14], 96%; in [15], 88%; in test [16], 76%; in test [17], 94%; in [18], 99%. Also, the residual activity in test [19] amounted to 89%; in test [20], 92%.
For `O=C1NC(=O)/C(=C/c2ccc3c(c2)OC(F)(F)O3)S1`, the residual activity in test [1] is 94% (inactive); in test [2] it was 96%; in test [3], 88%; in test [4] it was 77%; in [5], 135%; in test [6], 101%. Also, the residual activity was found to be 99% in test [7]; 83% in test [8]; 95% in test [9]; 116% in [10]; 113% in test [11]; 89% in [12]. The residual activity came to 91% in test [13]; 98% in [14]; 100% in test [15]; 77% in test [16]; 105% in test [17]; 108% in [18]. Besides, the values for the residual activity in [19] and in test [20] were 96% and 105%, respectively.
For the compound `Cc1nc(-c2ccccc2)c(-c2ccncc2)o1`, the residual activity in test [1] is 106% (inactive); in test [2], 96%; in test [3] it was 86%; in test [4], 85%; in test [5] it was 91%; in test [6], 79%. Also, the residual activity in test [7] is 58%; in test [8] it was 25%; in test [9], 124%; in test [10], 108%; in test [11] it was 106%; in test [12], 76%. In addition, the residual activity in test [13] worked out at 11%; in test [14], 7%; in test [15], 87%; in test [16], 96%; in [17] it was 98%; in test [18] it was 97%. The residual activity in [19] turned out to be 98%; in test [20] it was 121%.
Take `O=C1NC(=O)c2cc(Nc3ccc(F)cc3)c(Nc3ccc(F)cc3)cc21`: the residual activity in test [1] was 92% (inactive); in test [2] it was 80%; in [3] it was 90%; in [4], 48%; in [5], 119%; in [6] it was 81%. Also, the residual activity was found to be 76% in [7]; 42% in [8]; 108% in [9]; 123% in test [10]; 101% in test [11]; 78% in test [12]. The residual activity in [13] amounted to 91%; in test [14], 86%; in test [15], 104%; in test [16], 76%; in [17], 94%; in [18], 92%. Also, the residual activity came out at 94% in [19] and 97% in test [20].
